# Test results as given in PubChem BioAssay (NCI).
# Values joined by “and” are separate entries in the source; they are usually repeats but may differ in a detail not shown here. Equal values may be shown once. The panel holds about 83,000 compounds, 20% with a hit somewhere; the sample as a whole holds those more often.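 Plates (96-well) were seeded with cells, treated with compound at one concentration, and incubated for 48 hours before percent growth was determined.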 Active and inactive are the calls of the source. The calls were made as follows: active = growth percent below 10; inactive = the rest.
# Key:
# Test in all cases: NCI-60 one-dose screen, 48 h (100 = growth as untreated, 0 = no growth, -100 = all killed)
# [1] = tested on: T-47D breast; details: 10 µM unless noted
# [2] = tested on: MDA-MB-435 melanoma
# [3] = tested on: SW-620 colon
# [4] = tested on: MCF7 breast
# [5] = tested on: HCT-116 colon
# [6] = tested on: KM12 colon
# [7] = tested on: BT-549 breast
# [8] = tested on: HCC-2998 colon
smiles,measurement,setting,value
Cn1c(=O)c2[nH]c(CCCCCCCCc3nc4ccccc4[nH]3)nc2n(C)c1=O,growth,[1],46.6% (inactive) and 44% (inactive)
same,growth,[2]; 10 µM unless noted,37% (inactive) and 52.2% (inactive)
same,growth,[3]; 10 µM unless noted,91.7% (inactive) and 91.2% (inactive)
same,growth,[4]; 10 µM unless noted,45.2% (inactive) and 50.7% (inactive)
same,growth,[5]; 10 µM unless noted,40.9% (inactive) and 56% (inactive)
same,growth,[6]; 10 µM unless noted,83.6% (inactive) and 91.1% (inactive)
COc1ccc(Cl)cc1C(=O)NCCc1ccc(S(=O)(=O)NC(=O)NC2CCCCC2)cc1,growth,[7]; 10 µM,109% (inactive) and 107% (inactive)
same,growth,[7]; 100 µM,67% (inactive)
same,growth,[2]; 10 µM,103% (inactive) and 107% (inactive)
same,growth,[2]; 100 µM,69.5% (inactive)
same,growth,[3]; 10 µM,99.3% (inactive) and 109% (inactive)
same,growth,[3]; 100 µM,82.9% (inactive)
same,growth,[4]; 10 µM,108% (inactive) and 102% (inactive)
same,growth,[4]; 100 µM,66.1% (inactive)
same,growth,[5]; 10 µM,110% (inactive) and 96.1% (inactive)
same,growth,[5]; 100 µM,67.3% (inactive)
same,growth,[8]; 10 µM,126% (inactive) and 118% (inactive)
same,growth,[8]; 100 µM,87.4% (inactive)
same,growth,[6]; 10 µM,109% (inactive) and 108% (inactive)
same,growth,[6]; 100 µM,60.1% (inactive)
C#CCN(C)Cc1ccccc1,growth,[7]; 10 µM unless noted,94.6% (inactive) and 141% (inactive)
same,growth,[2]; 10 µM unless noted,107% (inactive) and 98.3% (inactive)
same,growth,[3]; 10 µM unless noted,104% (inactive) and 103% (inactive)
same,growth,[4]; 10 µM unless noted,118% (inactive) and 95.9% (inactive)
same,growth,[5]; 10 µM unless noted,99.6% (inactive) and 86.9% (inactive)
same,growth,[8]; 10 µM unless noted,103% (inactive) and 97.7% (inactive)
CCOC(=O)Nc1ccc2c(c1)/C(=N\NC(N)=S)c1ccccc1-2,growth,[1],26.4% (inactive) and 31.3% (inactive)
same,growth,[2]; 10 µM unless noted,57.3% (inactive) and 59.9% (inactive)
same,growth,[4]; 10 µM unless noted,63% (inactive) and 70.6% (inactive)
same,growth,[5]; 10 µM unless noted,53.5% (inactive) and 71.4% (inactive)
same,growth,[8]; 10 µM unless noted,60.9% (inactive) and 68.9% (inactive)
same,growth,[6]; 10 µM unless noted,40.4% (inactive) and 54.2% (inactive)
CC1=CCC2CC1C2(C)C (configuration not stated),growth,[1],105% (inactive) and 102% (inactive)
same,growth,[2]; 10 µM unless noted,98.3% (inactive) and 94.2% (inactive)
same,growth,[3]; 10 µM unless noted,101% (inactive) and 103% (inactive)
same,growth,[4]; 10 µM unless noted,98.1% (inactive) and 91.6% (inactive)
same,growth,[5]; 10 µM unless noted,92.2% (inactive)
same,growth,[6]; 10 µM unless noted,100% (inactive) and 110% (inactive)
Nc1ccc(N=Nc2ccc(S(=O)(=O)O)cc2)cc1S(=O)(=O)O,growth,[7]; 10 µM unless noted,120% (inactive) and 148% (inactive)
same,growth,[2]; 10 µM unless noted,108% (inactive) and 101% (inactive)
same,growth,[3]; 10 µM unless noted,115% (inactive) and 97.8% (inactive)
same,growth,[4]; 10 µM unless noted,104% (inactive) and 92.8% (inactive)
same,growth,[5]; 10 µM unless noted,90.2% (inactive) and 114% (inactive)
same,growth,[8]; 10 µM unless noted,105% (inactive) and 94.5% (inactive)
same,growth,[6]; 10 µM unless noted,96.1% (inactive) and 105% (inactive)
Nc1ccc2[nH]c(-c3ccccc3)cc(=O)c2c1,growth,[7]; 10 µM unless noted,81.2% (inactive)
same,growth,[2]; 10 µM unless noted,-21.2% (active)
same,growth,[3]; 10 µM unless noted,57.6% (inactive)
same,growth,[4]; 10 µM unless noted,51.7% (inactive)
same,growth,[5]; 10 µM unless noted,81% (inactive)
same,growth,[8]; 10 µM unless noted,78.3% (inactive)
same,growth,[6]; 10 µM unless noted,45.2% (inactive)
CC(=O)C(/C=N/C(N)=O)=C(/C)O,growth,[7]; 10 µM unless noted,101% (inactive)
same,growth,[2]; 10 µM unless noted,103% (inactive)
same,growth,[3]; 10 µM unless noted,105% (inactive)
same,growth,[4]; 10 µM unless noted,106% (inactive)
same,growth,[5]; 10 µM unless noted,105% (inactive)
same,growth,[8]; 10 µM unless noted,106% (inactive)
same,growth,[6]; 10 µM unless noted,111% (inactive)
c1ccc2cc(C[n+]3ccn(Cc4ccc5ccccc5n4)c3)ccc2c1,growth,[7]; 10 µM unless noted,-15.9% (active) and 12.2% (inactive)
same,growth,[2]; 10 µM unless noted,4.58% (active) and 19.6% (inactive)
same,growth,[3]; 10 µM unless noted,18.9% (inactive) and 56.4% (inactive)
same,growth,[4]; 10 µM unless noted,9.04% (active)
same,growth,[5]; 10 µM unless noted,2.66% (active)
same,growth,[8]; 10 µM unless noted,11.1% (inactive) and 30.9% (inactive)
CCCCCCCCCCCCOc1ccccc1C=O,growth,[1],100% (inactive)
same,growth,[2]; 10 µM unless noted,98.3% (inactive)
same,growth,[4]; 10 µM unless noted,81.7% (inactive)
same,growth,[5]; 10 µM unless noted,103% (inactive)
same,growth,[8]; 10 µM unless noted,90.2% (inactive)
same,growth,[6]; 10 µM unless noted,102% (inactive)
N#C/C(=C1C=C/C(=N/O)C(Br)=C/1)c1ccccc1,growth,[1],37.1% (inactive)
same,growth,[2]; 10 µM unless noted,-64.5% (active)
same,growth,[3]; 10 µM unless noted,12.7% (inactive)
same,growth,[4]; 10 µM unless noted,18.2% (inactive)
same,growth,[5]; 10 µM unless noted,-14.7% (active)
same,growth,[6]; 10 µM unless noted,-32.6% (active)
